The values that follow come from PubChem BioAssay (NCI).

The structures appear in SMILES notation. About 83,000 compounds went through this panel and 20% of them were active in at least one assay; those are over-represented in the sample as a whole.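 Plates (96-well) were seeded with cells, treated with compound at one concentration, and incubated for 48 hours before percent growth was determined.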 Unmarked numbers belong to inactive results. The source made the active and inactive calls. The calls were made as follows: active = growth percent below 10; inactive = the rest.

Test systems include SK-MEL-2 melanoma; SN12C renal; UO-31 renal; TK-10 renal; ACHN renal; CAKI-1 renal; A498 renal; CCRF-CEM leukemia; MOLT-4 leukemia; SR leukemia; RPMI-8226 leukemia; OVCAR-8 ovarian; OVCAR-5 ovarian; SK-OV-3 ovarian; IGROV1 ovarian; HS 578T breast; NCI/ADR-RES ovarian; OVCAR-3 ovarian; OVCAR-4 ovarian.
Assay in all cases: NCI-60 one-dose screen, 48 h (100 = growth as untreated, 0 = no growth, -100 = all killed)
Common to all, as to conditions: 10 µM unless noted

In the case of `COc1cc(C(=O)OCCCCCCCCCCC[P+](c2ccccc2)(c2ccccc2)c2ccccc2)ccc1O`, the growth is -32.1% (active) in the assay on SK-MEL-2 melanoma; -70.1% (active) in the assay on SN12C renal; -8.76% (active) with UO-31 renal; 8.26% (active) with TK-10 renal; -1.87% (active) in the assay with ACHN renal; -73.2% (active) in the assay with CAKI-1 renal. The growth in the assay with A498 renal is -0.743% (active); with CCRF-CEM leukemia it was -32.3% (active); in the assay with MOLT-4 leukemia, -50.9% (active); in the assay on SR leukemia, -58.7% (active); with RPMI-8226 leukemia, -9.32% (active); with OVCAR-8 ovarian, -62% (active). Besides, the growth in the assay with OVCAR-5 ovarian is 22.6%; with SK-OV-3 ovarian, -1.8% (active); with IGROV1 ovarian, 11.6%; in the assay with HS 578T breast, -13.3% (active); in the assay with NCI/ADR-RES ovarian it was 50.6%.

As to `CCn1cc(C(=O)O)c(=O)c2cc(F)c(N3CCN(S(=O)(=O)c4c(C)cc(C)cc4C)CC3)cc21`, the growth was 88.7% with SK-MEL-2 melanoma; 88.5% with SN12C renal; 33.1% with UO-31 renal; 97.5% in the assay on TK-10 renal; 75.8% in the assay on ACHN renal; 89.5% in the assay on CAKI-1 renal. Moreover, the growth in the assay with A498 renal was 78.9%; in the assay on CCRF-CEM leukemia, 81.8%; in the assay on MOLT-4 leukemia, 75.9%; in the assay with SR leukemia it was 64.7%; with RPMI-8226 leukemia, 64.1%; with OVCAR-8 ovarian it was 81.5%. The growth in the assay with OVCAR-5 ovarian was 88.6%; with SK-OV-3 ovarian, 101%; with IGROV1 ovarian, 79.4%; with OVCAR-3 ovarian it was 89.2%; in the assay on NCI/ADR-RES ovarian it was 84.8%.

For `c1ccc(CCn2nnc3c(Nc4ccc(N5CCOCC5)cc4)ncnc32)cc1`, the growth is 105% in the assay on SK-MEL-2 melanoma; 92.1% with SN12C renal; 87.1% in the assay on UO-31 renal; 121% in the assay with TK-10 renal; 104% with ACHN renal; 86.3% with CAKI-1 renal. Besides, the growth with A498 renal was 77.6%; with CCRF-CEM leukemia, 71.6%; in the assay on MOLT-4 leukemia it was 66.4%; in the assay on SR leukemia, 36%; with RPMI-8226 leukemia, 68.2%; in the assay on OVCAR-8 ovarian, 86.2%. The growth with OVCAR-5 ovarian was 88.1%; in the assay with OVCAR-4 ovarian, 89.3%; in the assay on IGROV1 ovarian it was 95.3%; in the assay on OVCAR-3 ovarian it was 85.9%; with HS 578T breast, 97.3%; with NCI/ADR-RES ovarian it was 78.8%.

On to `O=Nc1c(-c2c(O)[nH]c3ccc([N+](=O)[O-])cc23)[nH]c2ccc(O)cc12`, for which the growth in the assay on SK-MEL-2 melanoma is -55% (active); with SN12C renal it was 23.7%; with UO-31 renal, -1.14% (active); with TK-10 renal, 49.9%; in the assay with ACHN renal, -25.8% (active); with CAKI-1 renal, -14.3% (active). In addition, the growth in the assay on A498 renal is -24.5% (active); with CCRF-CEM leukemia it was 0.486% (active); in the assay with MOLT-4 leukemia, 2.17% (active); in the assay with SR leukemia, 0.378% (active); with RPMI-8226 leukemia it was -7.92% (active); in the assay on OVCAR-8 ovarian, 7.71% (active). Besides, the growth in the assay with OVCAR-4 ovarian is 19.7%; in the assay on SK-OV-3 ovarian, -9.52% (active); with IGROV1 ovarian it was 6.36% (active); in the assay on OVCAR-3 ovarian, 4.31% (active); in the assay on HS 578T breast, 1.21% (active); in the assay on NCI/ADR-RES ovarian, 42%.

Take `COc1ccc(/C=C/c2nc(N3CCOCC3)c3nc(Cl)c(Cl)cc3n2)cc1OC`: the growth with SK-MEL-2 melanoma is 99.1%; in the assay on SN12C renal, 98.3%; in the assay with UO-31 renal it was 108%; in the assay on TK-10 renal it was 104%; in the assay with ACHN renal it was 100%; in the assay on CAKI-1 renal it was 93.7%. The growth with A498 renal is 93.7%; with CCRF-CEM leukemia it was 99.3%; in the assay on MOLT-4 leukemia it was 87.6%; in the assay with SR leukemia, 83.3%; in the assay on RPMI-8226 leukemia it was 98.7%; in the assay on OVCAR-8 ovarian, 99%. The growth in the assay with OVCAR-5 ovarian is 109%; in the assay with OVCAR-4 ovarian it was 108%; in the assay with SK-OV-3 ovarian it was 105%; in the assay on HS 578T breast, 113%; in the assay on NCI/ADR-RES ovarian, 99.4%.

Turning to `Cc1ccc(C2=NN(c3ccc(S(=O)(=O)NC(=O)NCc4ccccc4)cc3)C(c3ccc(N(C)C)cc3)C2)c(C)c1` (stereo not drawn), the growth is 40.9% in the assay with SK-MEL-2 melanoma; 46.5% in the assay on SN12C renal; 38.3% in the assay on UO-31 renal; 66.5% in the assay on TK-10 renal; 44.7% in the assay on ACHN renal; 47.7% in the assay on CAKI-1 renal. Besides, the growth in the assay with A498 renal was 51%; in the assay with CCRF-CEM leukemia it was 42%; in the assay with MOLT-4 leukemia, 23.1%; in the assay with SR leukemia, 21.5%; in the assay with RPMI-8226 leukemia it was 16.6%; with OVCAR-8 ovarian it was 30.6%. Moreover, the growth in the assay on OVCAR-5 ovarian was 55.1%; in the assay with SK-OV-3 ovarian, 88.3%; with IGROV1 ovarian it was 54.1%; in the assay with OVCAR-3 ovarian, 38.3%; with NCI/ADR-RES ovarian, 33.7%.

With `c1ccn2nnnc2c1`, the growth with SK-MEL-2 melanoma was 104%; in the assay with SN12C renal it was 92.7%; in the assay with UO-31 renal, 94.5%; with TK-10 renal, 96.4%; in the assay with ACHN renal it was 111%; in the assay on CAKI-1 renal it was 97.9%. Further, the growth with A498 renal is 101%; in the assay on CCRF-CEM leukemia, 99.7%; in the assay on MOLT-4 leukemia, 101%; with SR leukemia it was 96.5%; in the assay with RPMI-8226 leukemia it was 102%; with OVCAR-8 ovarian, 105%. Besides, the growth in the assay with OVCAR-5 ovarian was 105%; with OVCAR-4 ovarian it was 103%; with IGROV1 ovarian, 113%; in the assay on OVCAR-3 ovarian, 70.6%; in the assay with HS 578T breast, 105%; in the assay with NCI/ADR-RES ovarian it was 102%.

With `CC(=O)Nc1nc(C(=O)N2N=C(C)/C(=C/c3cccs3)C2=O)cs1`, the growth in the assay with SK-MEL-2 melanoma was 98.4%; in the assay with SN12C renal it was 110%; in the assay on UO-31 renal, 84%; in the assay with TK-10 renal, 107%; with ACHN renal, 113%; with CAKI-1 renal, 98.6%. The growth is 115% in the assay on A498 renal; 92.4% in the assay with CCRF-CEM leukemia; 79.1% with MOLT-4 leukemia; 91.9% in the assay on SR leukemia; 97.4% in the assay with RPMI-8226 leukemia; 103% with OVCAR-8 ovarian. The growth with OVCAR-5 ovarian is 115%; in the assay with OVCAR-4 ovarian it was 106%; with SK-OV-3 ovarian, 99.4%; with IGROV1 ovarian, 97.1%; with HS 578T breast it was 114%; in the assay on NCI/ADR-RES ovarian it was 112%.

As to `COc1ccc(-c2nnc(COc3ccc(NC(=O)Nc4ccc(Cl)c(C(F)(F)F)c4)cc3F)o2)cc1`, the growth with SK-MEL-2 melanoma is -7.3% (active); in the assay with SN12C renal it was 21.2%; with UO-31 renal, 2.2% (active); with TK-10 renal, 35%; in the assay on ACHN renal it was -23.2% (active); in the assay with CAKI-1 renal it was 4.77% (active). Moreover, the growth in the assay with A498 renal was -1.59% (active); with CCRF-CEM leukemia it was 0.195% (active); with MOLT-4 leukemia, 2.69% (active); in the assay with SR leukemia, -30.1% (active); in the assay with RPMI-8226 leukemia, -26.2% (active); with OVCAR-8 ovarian, 14.5%. The growth was 8.75% (active) in the assay on OVCAR-5 ovarian; 20.2% in the assay with OVCAR-4 ovarian; 26% in the assay with IGROV1 ovarian; -0.826% (active) with OVCAR-3 ovarian; 19.1% with HS 578T breast; 5.91% (active) in the assay with NCI/ADR-RES ovarian.
